# Source: PubChem BioAssay
# Activity calls are given as the source filed them.
# Key:
# [1] = molecular target: Albumin (Bos taurus) (UniProt P02769); experiment: bovine serum albumin binders on microarray, profiling panel, artefact control for SMM control protein annotation, biochemical, small-molecule microarray, Alexa647 label, 635/667 nm fluorescence (AID 1118); conditions: BSA-A647 binding, fluorescence 635 nm, higher = more signal;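 also: score merges 667 nm emission intensity and signal-to-noise per printed compound spot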
# [2] = small-molecule microarray binders of probe aXIP, primary screen, biochemical, NeuroSMM set, 635/667 nm fluorescence (AID 1119); conditions: higher = more signal, called active from +8 up or from −8 down;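 also: probe is the protein aXip251-270 applied at 1 µg/mL to compound-printed slides; binding of probe to printed compounds measured as 667 nm fluorescence plus signal to noise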
# [3] = small-molecule binders of probe aNOTCH3, primary screen, biochemical, small-molecule microarray, 635/667 nm fluorescence (AID 1120); conditions: higher = more signal;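 also: probe is a biotin-tagged antibody raised against NOTCH3 rather than NOTCH3 protein; score merges spot fluorescence near 667 nm with spot signal to noise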
# [4] = small-molecule binders of probe aNOTCH2, primary screen, biochemical, small-molecule microarray, 635/667 nm fluorescence (AID 1121); conditions: higher = more signal;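 also: score merges feature fluorescence read at 667 nm with its signal to noise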
# [5] = molecular target: Carbonic anhydrase 2 (Homo sapiens) (UniProt P00918); experiment: CAII small-molecule binders, profiling panel, biochemical, small-molecule microarray, Alexa647-labelled CAII (AID 1122); conditions: CAII-A647 binding fluorescence, higher = more signal
# [6] = COS7 lysate on small-molecule microarray, probe aHis, 635 nm (AID 1123); conditions: COS7 cell lysate, fluorescence, higher = more signal;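 also: z-score combines 667nm fluorescence intensity with signal-to-noise per printed compound spot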
# [7] = compound binding in COS7 lysate, probe aLAP1, primary screen, cell lysate, small-molecule microarray (AID 1124); conditions: probe aLAP1, fluorescence, higher = more signal;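 also: lysate comes from COS7 cells expressing LAP1 and is applied at 0.3 µg/mL; score merges spot fluorescence near 667 nm with signal-to-noise over triplicate slides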
# [8] = test system: Sam68 (KHDRBS1); experiment: Sam68 small-molecule binders, primary screen, biochemical, small-molecule microarray, 635 nm fluorescence (AID 1125); conditions: small-molecule microarray binding, higher = more signal;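 also: score merges 667 nm channel intensity with signal to noise over triplicate slides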
# [9] = test system: Chordin-like protein 2 (CHRDL2); experiment: CHRDL2 small-molecule binders, primary screen, biochemical, small-molecule microarray, 635 nm fluorescence (AID 1126); conditions: small-molecule microarray binding, fluorescence 635 nm; higher = more signal;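 also: printed compound slides probed with Chrdl2 protein at 4 µg/mL for 1 h at 4 C; score merges 667 nm emission intensity with signal to noise over three replicate slides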
# [10] = molecular target: Concanavalin-A (Canavalia ensiformis) (UniProt P02866); experiment: ConA small-molecule binders, primary screen, artefact control for SMM control protein annotation, biochemical, small-molecule microarray, Alexa647 label, 635 nm (AID 1127); conditions: ConA-A647 binding fluorescence, higher = more signal;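 also: z combines 667 nm emission intensity with signal-to-noise across three replicate slides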
# [11] = anti-His antibody binders, primary screen, artefact control for SMM control protein annotation, biochemical, small-molecule microarray, 635 nm fluorescence (AID 1128); conditions: anti-His Alexa647 antibody binding, higher = more signal;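 also: score merges feature fluorescence with signal-to-noise for each printed compound spot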
# [12] = test system: Human papillomavirus type 1a E7 protein (residues 1-88); experiment: HPV1a E7 small-molecule binders, primary screen, biochemical, small-molecule microarray, residues 1-88, 635 nm (AID 1129); conditions: small-molecule microarray binding, fluorescence 635 nm; higher = more signal
# [13] = molecular target: Focal adhesion kinase 1 (Homo sapiens) (UniProt Q05397); experiment: small-molecule microarray binders of FAK, primary screen, biochemical, 635/667 nm fluorescence, BSA, DTT (AID 1130); conditions: PTK2 binding, 635 nm fluorescence, higher = more signal;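 also: composite of spot emission at 667 nm and signal to noise over triplicate slides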
# [14] = test system: Fibrinogen (Alexa647-labelled); experiment: fibrinogen binders on compound microarrays, profiling panel, artefact control for SMM control-protein annotation, biochemical, small-molecule microarray, 635/667 nm fluorescence (AID 1131); conditions: fibrinogen-A647 binding fluorescence, higher = more signal;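 also: z-score merges 667 nm fluorescence with per-spot signal-to-noise over triplicate slides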
# [15] = molecular target: Follistatin (Homo sapiens) (UniProt P19883); experiment: follistatin binders on small-molecule microarrays, primary screen, biochemical, small-molecule microarray, 635/667 nm fluorescence (AID 1132); conditions: FST binding, 635 nm fluorescence, higher = more signal
# [16] = molecular target: Fibroblast growth factor 2 (Homo sapiens) (UniProt P09038); experiment: FGF2 binders on small-molecule microarrays, primary screen, biochemical, small-molecule microarray, 635/667 nm fluorescence (AID 1133); conditions: small-molecule microarray binding, FGF2, fluorescence 635/667; higher = more signal
# [17] = mitochondrial membrane potential change in A549 cells, profiling panel, cell-based, JC-1 fluorescence, basal, 24 h, 100 nL (AID 1138); conditions: higher = more signal;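 also: A549 lung adenocarcinoma cells under basal conditions with no added stimulus; test concentration not given here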
# [18] = test system: Lefty1; experiment: Lefty1 binders on small-molecule microarrays, primary screen, biochemical, small-molecule microarray, 635/667 nm fluorescence (AID 1139); conditions: small-molecule microarray binding, fluorescence 635/667; higher = more signal
# [19] = test system: wheat germ agglutinin (Triticum aestivum), Alexa647-labelled; experiment: wheat germ agglutinin binders on compound microarrays, profiling panel, artefact control for SMM control-protein annotation, biochemical, small-molecule microarray, 635/667 nm fluorescence (AID 1140); conditions: WGA-A647 binding, 635 nm fluorescence, higher = more signal;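 also: score merges 667 nm feature emission with signal to noise over triplicate slides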
# [20] = molecular target: Luciferin 4-monooxygenase (Photinus pyralis) (UniProt P08659); experiment: firefly luciferase enzyme inhibitors, primary screen, biochemical, luminescence, purified enzyme, 2006 set (AID 1141); conditions: SteadyGlo luminescence, 30 min, higher = more signal, called active from +8 up or from −8 down;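 also: cell-free assay with purified firefly luciferase at 100 ng per well in PBS; test concentration not given here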
# Luciferin 4-monooxygenase (Photinus pyralis), sequence (P08659 whole entry, looked up): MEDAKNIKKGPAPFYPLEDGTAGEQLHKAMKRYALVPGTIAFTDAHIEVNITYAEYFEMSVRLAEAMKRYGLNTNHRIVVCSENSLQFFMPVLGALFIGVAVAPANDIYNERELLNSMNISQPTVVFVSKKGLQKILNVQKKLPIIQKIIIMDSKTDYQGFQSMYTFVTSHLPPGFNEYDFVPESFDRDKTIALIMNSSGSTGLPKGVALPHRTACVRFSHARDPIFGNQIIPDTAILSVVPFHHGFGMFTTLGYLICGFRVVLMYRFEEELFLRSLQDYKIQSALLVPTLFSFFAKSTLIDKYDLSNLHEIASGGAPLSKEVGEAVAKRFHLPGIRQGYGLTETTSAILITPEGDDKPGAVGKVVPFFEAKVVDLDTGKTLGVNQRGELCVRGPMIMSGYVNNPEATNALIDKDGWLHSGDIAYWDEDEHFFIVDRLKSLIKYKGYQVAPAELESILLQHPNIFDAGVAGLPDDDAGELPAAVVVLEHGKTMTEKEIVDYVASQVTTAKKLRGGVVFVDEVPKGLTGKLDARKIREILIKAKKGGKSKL
# Focal adhesion kinase 1 (Homo sapiens), sequence (Q05397 whole entry, looked up): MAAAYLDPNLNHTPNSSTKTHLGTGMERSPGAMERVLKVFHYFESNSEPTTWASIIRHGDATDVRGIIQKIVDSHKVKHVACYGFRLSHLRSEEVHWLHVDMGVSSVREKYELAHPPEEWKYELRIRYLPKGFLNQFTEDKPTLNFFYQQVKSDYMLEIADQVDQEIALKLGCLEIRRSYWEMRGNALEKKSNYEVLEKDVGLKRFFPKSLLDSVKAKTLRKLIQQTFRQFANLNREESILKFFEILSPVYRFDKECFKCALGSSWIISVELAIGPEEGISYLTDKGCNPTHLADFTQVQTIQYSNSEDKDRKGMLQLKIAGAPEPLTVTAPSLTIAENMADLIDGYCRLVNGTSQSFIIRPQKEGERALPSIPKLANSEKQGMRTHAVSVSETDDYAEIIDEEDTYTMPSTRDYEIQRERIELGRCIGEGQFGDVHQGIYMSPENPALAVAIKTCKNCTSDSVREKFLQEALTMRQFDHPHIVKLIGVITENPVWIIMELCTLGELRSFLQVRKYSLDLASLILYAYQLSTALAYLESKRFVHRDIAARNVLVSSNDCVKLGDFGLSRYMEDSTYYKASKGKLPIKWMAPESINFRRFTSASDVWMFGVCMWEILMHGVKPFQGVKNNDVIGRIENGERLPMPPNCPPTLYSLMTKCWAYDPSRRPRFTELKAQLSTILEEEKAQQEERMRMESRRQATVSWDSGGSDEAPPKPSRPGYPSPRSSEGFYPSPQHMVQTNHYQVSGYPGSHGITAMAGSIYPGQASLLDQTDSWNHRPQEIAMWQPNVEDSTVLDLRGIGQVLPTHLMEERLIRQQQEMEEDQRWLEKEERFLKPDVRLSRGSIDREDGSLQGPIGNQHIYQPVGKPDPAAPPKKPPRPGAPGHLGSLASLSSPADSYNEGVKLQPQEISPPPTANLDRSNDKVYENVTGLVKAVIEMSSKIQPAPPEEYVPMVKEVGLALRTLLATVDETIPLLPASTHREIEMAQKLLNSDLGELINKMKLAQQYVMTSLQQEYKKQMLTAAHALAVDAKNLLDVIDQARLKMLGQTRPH
# Fibroblast growth factor 2 (Homo sapiens), sequence (P09038 whole entry, looked up): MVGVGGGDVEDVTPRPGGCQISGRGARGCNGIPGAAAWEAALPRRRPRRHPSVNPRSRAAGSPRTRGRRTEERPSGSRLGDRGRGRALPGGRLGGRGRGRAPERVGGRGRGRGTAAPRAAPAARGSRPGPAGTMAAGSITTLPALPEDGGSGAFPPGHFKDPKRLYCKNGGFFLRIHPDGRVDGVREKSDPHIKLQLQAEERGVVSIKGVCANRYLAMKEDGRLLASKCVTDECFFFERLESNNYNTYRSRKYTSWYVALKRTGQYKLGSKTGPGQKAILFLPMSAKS
# Concanavalin-A (Canavalia ensiformis), sequence (P02866 whole entry, looked up): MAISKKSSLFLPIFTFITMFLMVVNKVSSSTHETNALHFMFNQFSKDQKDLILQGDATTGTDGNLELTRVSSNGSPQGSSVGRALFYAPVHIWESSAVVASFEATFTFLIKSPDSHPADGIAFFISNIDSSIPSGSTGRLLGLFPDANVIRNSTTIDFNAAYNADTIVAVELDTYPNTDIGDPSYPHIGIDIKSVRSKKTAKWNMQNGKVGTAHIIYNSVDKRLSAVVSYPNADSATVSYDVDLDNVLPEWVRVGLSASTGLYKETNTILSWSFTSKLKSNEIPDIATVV
# Albumin (Bos taurus), sequence (P02769 whole entry, looked up): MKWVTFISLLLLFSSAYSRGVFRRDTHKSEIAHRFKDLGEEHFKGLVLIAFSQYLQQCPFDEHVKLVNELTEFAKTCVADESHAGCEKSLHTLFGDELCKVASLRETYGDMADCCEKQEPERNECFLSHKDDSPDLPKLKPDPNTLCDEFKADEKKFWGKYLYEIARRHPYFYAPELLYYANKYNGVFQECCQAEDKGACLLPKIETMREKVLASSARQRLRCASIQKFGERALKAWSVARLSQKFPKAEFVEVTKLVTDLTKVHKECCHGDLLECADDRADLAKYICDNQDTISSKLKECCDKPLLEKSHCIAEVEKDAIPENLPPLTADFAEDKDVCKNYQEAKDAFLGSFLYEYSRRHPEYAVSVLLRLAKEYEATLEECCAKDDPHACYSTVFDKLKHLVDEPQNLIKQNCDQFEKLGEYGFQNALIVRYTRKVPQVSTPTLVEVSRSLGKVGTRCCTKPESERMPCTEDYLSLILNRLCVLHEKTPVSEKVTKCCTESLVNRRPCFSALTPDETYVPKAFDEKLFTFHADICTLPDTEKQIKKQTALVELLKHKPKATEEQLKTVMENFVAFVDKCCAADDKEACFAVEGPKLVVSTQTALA
# Follistatin (Homo sapiens), sequence (P19883 whole entry, looked up): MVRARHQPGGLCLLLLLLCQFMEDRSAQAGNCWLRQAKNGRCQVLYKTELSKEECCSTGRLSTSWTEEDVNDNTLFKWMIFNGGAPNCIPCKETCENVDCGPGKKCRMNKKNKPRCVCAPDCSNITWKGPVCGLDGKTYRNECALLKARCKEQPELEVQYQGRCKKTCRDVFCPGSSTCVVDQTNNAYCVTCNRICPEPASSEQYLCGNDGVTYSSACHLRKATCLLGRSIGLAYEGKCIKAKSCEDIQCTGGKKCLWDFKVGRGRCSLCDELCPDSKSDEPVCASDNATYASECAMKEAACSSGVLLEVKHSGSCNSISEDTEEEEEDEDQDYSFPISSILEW
Structure (SMILES),composite z-score [1],composite Z-score [2],composite z-score [3],composite z-score [4],composite z-score [5],composite z-score [6],composite z-score [7],composite z-score [8],composite z-score [9],composite z-score [10],composite z-score [11],composite z-score [12],composite z-score [13],composite z-score [14],composite z-score [15],composite z-score [16],z-score [17],composite z-score [18],composite z-score [19],z-score [20]
O=C(NCC(F)(F)F)[C@@H]1c2ccccc2C(=O)N(Cc2ccccc2Cl)[C@H]1c1ccc(CO)cc1,-0.288,-0.152 (inactive),-0.48,-0.182,0.761,0.546,1.03,-1.35,-0.584,-0.907,0.752,-0.778,-0.844,-0.81,-0.607,-0.434,0.97,-1.23,-0.742,-0.565 (inactive)
C=C(COC)C(=O)CC[C@H](OC(=O)c1ccccc1-c1ccccc1C(=O)O)c1cccc(OCCO)c1,-0.611,0.61 (inactive),0.123,-0.118,0.418,4.78,0.893,0.735,1.43,0.893,2.49,1.27,0.403,-0.46,1.56,2.11,-1.02,1.65,-0.496,-4.13 (inactive)
CCOC(=O)C[C@H]1[C@H](OC(=O)c2ccccc2-c2ccccc2)[C@@H](NC(=O)C2CCCCC2)c2cc(OCCCO)ccc2N1C(=O)c1ccccc1,0.576,0.909 (inactive),-0.0647,-0.0784,0.393,0.68,-0.175,0.692,0.173,0.404,0.198,0.352,-0.268,0.334,0.392,1.39,1.33,0.845,-0.109,-0.539 (inactive)
COc1ccc([Si](C)(C)[C@@H]2[C@@H](CCO)O[C@]3(C(=O)N(Cc4ccccc4)c4ccccc43)[C@H]2C)cc1,0.152,0.158 (inactive),-0.113,-0.125,-0.0193,0.141,0.0521,0.555,-0.0822,0.421,1.42,0.319,0.331,-0.153,0.32,1.21,-0.234,0.32,-0.139,-0.238 (inactive)
C=CCNC(=O)[C@H]1[C@@H]2C(=O)O[C@@H](c3ccccc3)[C@@H](c3ccccc3)N2[C@@H](c2ccc(O)cc2)[C@]12C(=O)Nc1ccc(C#CCNC(N)=O)cc12,-0.273,0.593 (inactive),-0.174,0.12,0.78,0.789,0.0128,0.213,-1.02,-0.649,-1.09,-0.572,0.199,-1.04,0.094,-0.415,-0.171,-0.886,-0.52,-1.25 (inactive)
CO[C@@H]1COC(=O)CC=C[C@@H](C)[C@H](OC)COC(=O)CC=C[C@H]1C,-0.978,0.413 (inactive),-0.103,-0.169,-0.374,-0.168,-0.412,-0.345,1.48,-0.362,0.0112,-1.31,-0.436,-1.05,1.48,1.34,1.77,0.712,-0.812,-1.08 (inactive)
